High-throughput results: PubChem BioAssay, National Center for Advancing Translational Sciences (NCATS)
HCMV inh: inhibitors of human cytomegalovirus. HFF cells, HCMV-luciferase reporter, 72 h; active compounds read low. activity change, negative = inhibition, % at 57.5 µM. 410,000 tested, 4.5% active. AID 1259415; in the data active means activity change below about -60%; inconclusive means no clear call, values can overlap the other calls; inactive means above about -39%
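Two compound doses tested in HFFs infected with HCMV-luciferase, MOI 1 PFU/cell, 72 h at 37C. Lysate luminescence read with OneGlo; data normalized against buffer-only and 10uM Salinomycin inhibitor controls.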
FMDV antiviral: blocks foot and mouth disease virus. FMDV antiviral cell-based qHTS. Potency, µM (highest dose often 57.9 µM), most hits filed as inhibitors. 410,000 tested, 1.2% active. AID 1159524; calls by dose curve; tested in HEK293T cells; further: read-out not given here; nearly all actives have a fitted effect of over 45% in size
Lassa entry inh: blocks Lassa virus binding to or entry into cells; Lassa virus pseudotype entry inhibition, cell reporter; Potency, µM (top dose mostly 37.9 µM), hits mostly inhibitors; 300,000 tested, 1.2% active; calls by dose curve; tested in HEK293 cells; further: nearly all actives have a fitted effect of over 50% in size
MARV entry inh: Marburg virus entry inhibition; Marburg virus pseudotyped entry inhibition, cell reporter; Potency, µM (top dose mostly 37.8 µM), most hits filed as inhibitors; 300,000 tested, 1.8% active; AID 540276; calls by dose curve; tested in HEK293 cells
Each line names hits and unclear results; the compound was inactive in the other large screens; ! = a repeat was not active. Rows were chosen to be rich in hits. Some 6.2% of all compounds tested hit in one or more screens of this group.

O=C(Nc1ccccc1)Nc1ccc(Br)c(Cl)c1	HCMV inh -98
C=CCn1c(SCC(=O)N2CCc3ccccc3C2)nc2sc(C)cc2c1=O	FMDV antiviral 22.4µM, Lassa entry inh inconclusive, MARV entry inh inconclusive
CCN1C(=NCc2ccccc2)NC(c2cccc(C(F)(F)F)c2)C(C(=O)OC)=C1C (configuration not stated)	none (no result: HCMV inh, FMDV antiviral, Lassa entry inh)
CCOC(=O)N1CCN(C(=O)C2CCN(S(=O)(=O)c3c(C)cc(C)cc3C)CC2)CC1	HCMV inh -107, Lassa entry inh inconclusive
Cc1nn(-c2ccccc2)c(Cl)c1C(=O)Nc1ccc(N2CCOCC2)cc1	Lassa entry inh inconclusive
CSc1ncccc1C(=O)OCCCC(=O)c1ccc(F)cc1	MARV entry inh inconclusive
O=C(OC(C(=O)NCc1ccco1)C(OC(=O)c1ccccc1)C(=O)NCc1ccco1)c1ccccc1 (configuration not stated)	MARV entry inh inconclusive
CCOc1cc(CNc2ccccc2)cc(Br)c1OCC(=O)NC(C)(C)C	HCMV inh -96.8, Lassa entry inh inconclusive, MARV entry inh inconclusive (no result: FMDV antiviral)
O=C(Nc1nc(-c2ccccc2)cs1)C1CCCN(S(=O)(=O)c2ccccc2)C1 (configuration not stated)	HCMV inh inconclusive, FMDV antiviral 10µM, Lassa entry inh 10.3µM, MARV entry inh 8.2µM
CCCc1c(C)[nH]c2nc3ccccc3n2c1=O	Lassa entry inh inconclusive
CCCCCNC(=O)C(c1cccc2ccccc12)n1c(=O)c(-c2ccco2)nc2ccccc21 (configuration not stated)	none (no result: Lassa entry inh, MARV entry inh)
COC(=O)[C@@H](NC(=O)c1cc(COc2cncc(Cl)c2)on1)c1ccccc1	none
CCn1c(SCC(=O)Nc2ccc(F)cc2)nc2ccccc2c1=O	HCMV inh -69 (no result: Lassa entry inh, MARV entry inh)
COc1ccc(/C=C/c2cc(O)cc(O)c2)cc1	none (no result: HCMV inh, Lassa entry inh, MARV entry inh)
COc1ccc(-c2cc(-c3ccccc3)c(C#N)c(S(C)=O)n2)cc1 (configuration not stated)	HCMV inh -98.9, FMDV antiviral inconclusive, Lassa entry inh inconclusive, MARV entry inh inconclusive
C=C1C(=O)O[C@@H]2[C@H]3O[C@]3(C)CC/C=C(\C)CC[C@@H]12	FMDV antiviral 32µM!, MARV entry inh 22µM (no result: Lassa entry inh)
Cc1cc(C(=O)N2CCCC(C(=O)c3ccc4ccccc4c3)C2)nn1C (configuration not stated)	Lassa entry inh inconclusive, MARV entry inh inconclusive
CCOCC(O)CNc1ccccc1 (configuration not stated)	HCMV inh inconclusive, MARV entry inh inconclusive
Cc1cc(C)c(/C=C/c2onc(C)c2S(=O)(=O)N2CCC(C(=O)Nc3ccc(Cl)c(C(F)(F)F)c3)CC2)c(C)c1	HCMV inh -96.8, FMDV antiviral inconclusive (no result: MARV entry inh)
CCc1cccc(CC)c1NC(=O)NC1CCCCC1	MARV entry inh inconclusive
Cc1nc2c(-c3ccccc3)c[nH]n2c(=O)c1Cc1ccccc1	HCMV inh -99, Lassa entry inh inconclusive, MARV entry inh 9.2µM
COC(=O)Nc1nc(-c2ccccc2)c(C(=O)c2ccccc2)s1	HCMV inh inconclusive, Lassa entry inh 3.2µM, MARV entry inh inconclusive
c1ccc(-n2nnc3ccccc32)nc1	none
Cn1c(=O)cc(SCC(=O)N2CCN(Cc3ccc4c(c3)OCO4)CC2)c2ccccc21	Lassa entry inh inconclusive
N/C(=N\OC(=O)C1CCCCC1)c1ccncc1	none
CC(=O)Nc1ccc(NC(=O)C2CCN(c3cnccn3)CC2)cc1	none
Cc1cc(C)c2nc(N3CCC(C(=O)NCCCN4CCCCC4)CC3)sc2c1	HCMV inh -103, FMDV antiviral inconclusive, Lassa entry inh inconclusive, MARV entry inh inconclusive
FC(F)(F)c1cccc(CN2CCC(c3cc(-c4cccs4)n[nH]3)CC2)c1	HCMV inh -79, Lassa entry inh inconclusive, MARV entry inh inconclusive
COc1ccc(/C=C/C(=O)OCC(=O)NC2CCCC(C)C2C)c(OC)c1 (configuration not stated)	none (no result: Lassa entry inh, MARV entry inh)
O=C(CCOc1ccccc1)N(Cc1cccnc1)c1nc2c(Cl)cccc2s1	HCMV inh inconclusive, FMDV antiviral inconclusive (no result: MARV entry inh)
CCCCCc1c2c(cc(O)c1C(=O)O)OC(=O)c1cc(C(=O)CCCC)c(OC)cc1O2	FMDV antiviral inconclusive (no result: Lassa entry inh, MARV entry inh)
CCCCNC(=O)CCn1nc(-c2ccc(C)cc2)c2ccccc2c1=O	HCMV inh -72 (no result: Lassa entry inh, MARV entry inh)
CCOC(=O)C1=C(CN2CCN(c3cc(C)ccc3C)CC2)NC(=O)NC1c1ccc(Cl)cc1 (configuration not stated)	HCMV inh -80.5, Lassa entry inh inconclusive, MARV entry inh inconclusive
c1csc(-c2noc(CN3CCOCC3)n2)c1	MARV entry inh inconclusive
COC(=O)c1ccc(COc2ccccc2/C=N/NS(=O)(=O)c2ccccc2)cc1	HCMV inh -85.6, MARV entry inh 13µM
CCC(C)(C)C1CCc2c(sc(N)c2C(N)=O)C1 (configuration not stated)	HCMV inh -76.0, FMDV antiviral inconclusive, Lassa entry inh inconclusive, MARV entry inh inconclusive
O=C(NCc1ccc2c(c1)OCO2)c1nc(S(=O)(=O)Cc2ccccc2F)ncc1Cl	HCMV inh -80, FMDV antiviral 22µM (no result: Lassa entry inh, MARV entry inh)
CC(C)(O)C(=O)NNC(=S)Nc1cccc(C(F)(F)F)c1	none (no result: Lassa entry inh, MARV entry inh)
C[N+]1(C)[C@@H]2CC[C@H]1CC(OC(=O)c1c[nH]c3ccccc13)C2 (some centres not stated)	none (no result: HCMV inh, FMDV antiviral, Lassa entry inh)
COc1ccc(-c2[nH]ncc2-c2ccc(Cl)cc2)c(O)c1	HCMV inh -64.9, FMDV antiviral inconclusive
CCOC(=O)[C@]12Cc3cc(OC)ccc3[C@H]1N(C)C(=O)c1ccccc12	FMDV antiviral inconclusive (no result: Lassa entry inh, MARV entry inh)
COc1cc2c(c(OC)c1OC)-c1ccc(O)cc1C(NC(C)=O)CC2 (configuration not stated)	HCMV inh -94.9, Lassa entry inh inconclusive, MARV entry inh inconclusive
CCC1=NN2C(=N)/C(=C\c3cccn3-c3ccc(Cl)cc3)C(=O)N=C2S1	HCMV inh -81.1
O=C(CSc1ncccn1)n1c2c(c3ccccc31)CCCC2	HCMV inh inconclusive (no result: FMDV antiviral)
Cc1nnc(Nc2ccccn2)c2ccccc12	HCMV inh -60.2
COc1ccc(C(=O)Nc2sc3c(c2C(=O)O)CC(C)(C)OC3)cc1	Lassa entry inh inconclusive, MARV entry inh 4.5µM
O=[N+]([O-])c1ccc(NC(c2ccccc2)c2ccc3cccnc3c2O)cc1 (configuration not stated)	HCMV inh -97, Lassa entry inh inconclusive, MARV entry inh 1.4µM
O=C(Nc1cc(Cl)ccc1N1CCOCC1)c1ccc(N2CCCCC2)c([N+](=O)[O-])c1	none
N#Cc1c(NC(=O)CSc2ncn[nH]2)sc2c1CCCC2	FMDV antiviral inconclusive, Lassa entry inh 2.3µM, MARV entry inh inconclusive
Cc1ccc(C(=O)Nc2ccc(C)c(S(=O)(=O)Nc3ccccc3Cl)c2)s1	HCMV inh inconclusive, Lassa entry inh 5.17µM
CC(CCc1ccccc1)NC(=S)NC(=O)c1ccco1 (configuration not stated)	Lassa entry inh inconclusive
COc1ccc(-c2nc(CSCC(=O)N3CCN(c4ccccc4)CC3)c(C)o2)cc1	HCMV inh -65, FMDV antiviral 35µM
Clc1ccc(-c2nnc(Sc3nc4ccccc4o3)c3ccccc23)cc1	HCMV inh -82, Lassa entry inh inconclusive, MARV entry inh inconclusive (no result: FMDV antiviral)
CCOC(=O)c1c(SCc2ccccc2)n[nH]c1N	none (no result: Lassa entry inh, MARV entry inh)
O=C(/C=C\c1ccco1)NC(=S)Nc1ccccc1O	none (no result: Lassa entry inh, MARV entry inh)
Cc1ccc(CNC(=O)Nc2ccccc2)cc1	none
